# Assay outcomes as filed in PubChem.
# Only some compounds are listed: those with a hit (about 4.8% of all), similar ones and a draw of the others.
# hcDAF12 agonist: activators of H. contortus DAF-12 nuclear receptor; HEK293 hcDAF-12 lit1-tk-luc reporter, luminescence; 0% DMSO, 100% Δ7-dafachronic acid; activation, % at 6.8 µM; 370,000 compounds, 1.4% hits;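 active = activation above the mean of all tested compounds plus 3 SD, cut at about 5.5% in these data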
# DAX1 inh-1: inhibitors of DAX1 repression of SF-1 activated StAR promoter; HEK293T StAR-luciferase reporter, SF-1/DAX-1 repression relief; inhibition, % at 6.8 µM; 370,000 compounds, 1.1% hits; AID 652010;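 active = inhibition above the mean over all tested compounds plus 3 SD, cut at about 3.6% in these data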;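 note: higher inhibition means more luminescence from relief of DAX-1 repression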
# hgDAF-12 ag: hgDAF-12 agonism, primary luciferase screen | activation, % at 6.8 µM | 370,000 compounds, 1.8% hits | HEK293 GAL4-hgDAF12 UAS-luciferase reporter, agonist luminescence; normalized to butyrate control;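 active = activation above a cutoff set at the mean of all screened compounds plus 3 SD, cut at about 10% in these data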
# ssDAF12 agonist: activates DAF-12 receptor from parasite S. stercoralis. HEK293 ssDAF-12/GRIP1 lit1-tk-luc reporter, luminescence; % of 3 µM dafachronic acid response. activation, % at 6.8 µM. 370,000 compounds, 1% hits;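 active = activation above the mean over all tested compounds plus 3 SD, cut at about 0.9% in these data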
# DAX1 inh-2: inhibits human nuclear receptor DAX1 | P51843 | HEK293 Gal4-DAX1 luciferase reporter, luminescence | inhibition, % at 6.75 µM | 340,000 compounds, 0.99% hits | AID 504766;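 active = inhibition above the mean over all tested compounds plus 3 SD, cut at about 4.2% in these data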;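 note: inhibition shows as a rise in luminescence from relieved DAX1 repression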
# Target sequence (P51843 207-470 limits assumed): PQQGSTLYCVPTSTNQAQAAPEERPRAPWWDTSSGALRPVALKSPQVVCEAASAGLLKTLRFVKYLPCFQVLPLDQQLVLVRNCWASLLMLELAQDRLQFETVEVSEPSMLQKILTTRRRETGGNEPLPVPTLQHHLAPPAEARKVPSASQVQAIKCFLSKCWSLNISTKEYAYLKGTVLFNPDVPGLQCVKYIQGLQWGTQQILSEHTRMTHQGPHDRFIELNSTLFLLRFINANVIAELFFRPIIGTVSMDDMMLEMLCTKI
# Rev-erbA mod: modulates human Rev-erb alpha binding to DNA; 370,000 compounds, 0.79% hits; activity, % at 10 µM; AID 1259318; Rev-erbα–FITC-DNA binding, fluorescence polarization, 90 min;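 active = activity above about 14%, limit read from the data; passing the limit was not always enough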
# DAX1 conf: NR0B1 (human) inhibition, confirmation | shares compounds with DAX1 inh-1 | 2,400 compounds, 87% hits | inhibition, % at 6.8 µM | HEK293T StAR-promoter luciferase reporter, SF-1/DAX-1 repression | AID 652134;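 active = inhibition above the average of every tested compound plus 3 SD, cut at about 3.8% in these data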;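 note: active compounds raise luminescence by relieving repression of the StAR reporter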
# SF1 mutant ctr: counter-screen for DAX1 inhibitors: nonselective inhibitors with SF-1 AF2 mutant. 2,400 compounds, 78% hits. HEK293 StAR-luciferase, luminescence. shares compounds with DAX1 inh-1. inhibition, % at 6.8 µM. AID 652136;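 active = inhibition above the mean of all tested compounds plus 3 SD, cut at about 3% in these data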
# A number is an active result; 0 = inactive; - = no result given.
SMILES,hcDAF12 agonist,DAX1 inh-1,hgDAF-12 ag,ssDAF12 agonist,DAX1 inh-2,Rev-erbA mod,DAX1 conf,SF1 mutant ctr
CCc1ccc(C(=O)NNC(=O)Cn2c(=O)cnc3ccccc32)cc1,0,5.4,0,0,0,0,0,0
O=C(Nc1ccc(Cl)cc1[N+](=O)[O-])c1ccc2c(c1)OCCO2,0,4.7,0,0,0,0,10.3,4.2
O=C(NC1CCCCN(Cc2cccc(Cl)c2)C1=O)c1cccc2nsnc12 (stereo not given),0,0,0,0,-,0,-,-
Cc1ccc(C(=O)CSc2nnc(N)s2)c(C)c1,0,7.8,12.9,1.0,0,0,8.9,5.4
Fc1ccc(NC(=S)N2CCc3ccccc32)cc1,0,0,0,0,0,0,-,-
COc1ccc(-c2ccc(NC(=O)c3ccc(Br)o3)cc2)nn1,0,5.2,0,0,0,0,5.6,4.2
C[C@@H]1CCCCO[C@@H](CN(C)Cc2ccc(C(=O)O)cc2)[C@@H](C)CN([C@H](C)CO)C(=O)c2cc(NS(C)(=O)=O)ccc2O1,0,0,0,0,-,0,-,-
C=CCN=C1NC(CCc2ccccc2)C(C(=O)OC)=C(C)N1C (stereo not given),0,0,0,0,-,0,-,-
COc1cc2c(c(OC)c1OC)-c1ccc(OC)c(=O)cc1C(NC(=O)c1ccccc1)CC2 (stereo not given),0,4.7,0,0,0,0,15.6,0
CC(C)(C)NC(=O)C(c1ccc(-c2ccccc2)cc1)n1c(=O)c(-c2cc3ccccc3[nH]2)nc2ccccc21 (stereo not given),0,4.9,0,1.4,-,0,4.4,4.6
CCn1c2ccccc2c2cc(NC(=O)N3CCCCC3)ccc21,0,4.7,0,0,0,0,10.4,5.4
Cc1ccsc1C(=O)NNC(=O)C1C2C=CC(C2)C1C(=O)O (stereo not given),9.5,5.2,17.1,1.1,0,0,3.8,0
S=c1[nH]nc(-c2ccc3ccccc3n2)n1-c1cc(Cl)cc(Cl)c1,0,0,0,0,0,0,-,-
Cc1ccsc1C(=O)OCC(=O)N(C)C1CCCCC1,5.9,10.3,12.5,0,0,0,10.6,6.3
O=C(COc1ccccc1Br)NC(=O)NC1CCCC1,0,4.9,0,0,0,0,7.3,4.3
CNC(C#Cc1ccccc1)c1ccccc1C(F)(F)F (stereo not given),0,-,0,0,-,0,-,-
CN(C)c1ccc(C=C2C=Cc3ccccc32)cc1,6.2,4.8,13.1,0,0,0,14.8,8.0
COc1ccccc1C(=O)NCCC(=O)NC1CCC(C)CC1 (stereo not given),0,8.7,0,0,0,0,10.3,4.6
CCOC(=O)C1CCN(C(=O)c2cc3cc4ccc(C)cc4nc3o2)CC1,0,7.5,0,0,0,0,8.0,4.9
Cc1nc(NC(=O)c2cc3ccccc3o2)ccc1Br,0,0,0,0,0,0,-,-
CC(C)c1nnc(NC(=O)c2ccc3ccccc3c2)s1,5.7,11.8,12.8,0,0,0,12.6,8.1
Cc1ccsc1C(=O)OCC(=O)N1CCc2ccccc2C1,0,6.9,10.7,0,0,0,12.6,5.9
CCOC(=O)[C@@]12CN(C(=O)OC(C)(C)C)CC=C1N(Cc1ccc(OC)cc1)C(=O)[C@H]2CC(=O)NCCCOC,0,0,0,0,-,0,-,-
CC(=O)N/N=c1\sc2ccccc2n1C,0,0,0,0,0,0,-,-
O=S(=O)(c1cc2ccccc2s1)n1c(CN2CCOCC2)nc2ccccc21,0,0,0,0,-,0,-,-
SMILES,hcDAF12 agonist,DAX1 inh-1,hgDAF-12 ag,ssDAF12 agonist,DAX1 inh-2,Rev-erbA mod,DAX1 conf,SF1 mutant ctr
CCCN1CCCCC(NC(=O)c2ccc(Cl)cc2Cl)C1=O (stereo not given),0,0,0,0,-,0,-,-
Cc1cccc(-c2noc(CCC(=O)N3CCN(c4cc(C)ccc4C)CC3)n2)c1,0,6.3,0,0,0,0,6.0,3.9
O=C(Nc1ccc([N+](=O)[O-])cc1Cl)c1cc(Cl)ccc1O,0,6.7,12.0,0,0,0,0,0
COC(=O)[C@]12C[C@H](CC(=O)NCCc3ccccc3OC)C(=O)N(CCC3=CCCCC3)C1=C[C@H](C(C)C)O[C@@H]2C1CC1,0,0,0,0,-,0,-,-
COc1cc(NC(=O)C2CCCN(S(=O)(=O)c3cccc4cccnc34)C2)cc(OC)c1 (stereo not given),0,0,0,0,-,0,-,-
CC1CCC(NC(=O)c2cc(Cl)nc3ccccc23)CC1 (stereo not given),0,4.6,0,0,0,0,6.0,4.3
Cc1ccc(C(=O)OCc2cc(=O)n3c(C)csc3n2)s1,0,4.8,0,0,0,0,0,0
Cc1ccsc1C(=O)N1CCc2ccccc2C1,0,0,0,0,0,0,-,-
Cc1cc(S(=O)(=O)Nc2ccc(C(=O)NCC3(N4CCCCC4)CCCCC3)cc2)ccc1F,0,7.4,0,0,0,0,7.6,6.1
CN1CC=C(c2ccc(C(F)(F)F)cc2)N(c2ccc(Br)cc2)C1=O,0,0,0,0,-,0,-,-
COC(=O)[C@]12C[C@H](CC(=O)NCCCCc3ccccc3)C(=O)N(CCc3ccc(OC)c(OC)c3)C1=C[C@H](COCc1ccccc1)O[C@@H]2C,0,0,0,0,-,0,-,-
CCCCCCC(=O)O[C@H]1CC[C@H]2[C@@H]3CCc4cc(O)ccc4[C@H]3CC[C@]12C,-,-,-,-,-,0,-,-
C=CCN1C(C(=O)OC)CN(Cc2cn(Cc3ccc(F)cc3)nn2)CCS1(=O)=O (stereo not given),0,0,0,0,-,0,-,-
Oc1[nH]c2ccc(Br)cc2c1N=Nc1ccc(F)cc1,0,0,0,0,0,0,-,-
Cc1ccc(C)c(C2NC(=O)c3ccccc3N2)c1 (stereo not given),0,0,0,0,0,0,-,-
Cc1cc(NS(=O)(=O)c2ccc(NC(=O)CSc3nnc(-c4ccco4)n3-c3ccc(Cl)cc3)cc2)nc(C)n1,0,0,0,0,-,0,-,-
CCOc1ccc(-n2c(SCC(=O)Nc3ccc(S(=O)(=O)Nc4nccs4)cc3)nnc2-c2ccco2)cc1,0,0,0,0,-,0,-,-
N#Cc1ccccc1S(=O)(=O)N1CCC(C(=O)NCc2ccccc2CN2CCCC2)CC1,0,5.4,0,0,0,0,0,0
CN1CCCCC(NC(=O)c2c(F)cccc2F)C1=O (stereo not given),0,0,0,0,-,0,-,-
C[C@H](NC(=O)C[C@@H]1C[C@@H]2c3cc(NC(=O)C4CCC4)ccc3O[C@@H]2[C@@H](CO)O1)c1ccccc1,0,0,0,0,-,0,-,-
